Data: PubChem BioAssay (NCATS)
Results filed as inconclusive are left out. Active and inactive are the calls of the source. Unless noted, the call rests on the fitted dose curve; in most records, active means well fitted curve in the direction sought with a large enough effect; inconclusive means small, poorly fitted or top-dose-only effect, or another doubt; inactive means no such curve, though single readings can be large; an effect the other way counts as inactive or inconclusive.

What was measured:
[1] = qHTS for Inhibitors of the Functional Ribonucleoprotein Complex (vRNP) of Lassa (LASV) Arenavirus: LASV Primary Screen - GLuc reporter signal (AID 1347082; calls by dose curve; tested in HEK293 reporter line; further: series mostly up to about 57 µM; nearly all actives have a fitted effect of over 60% in size)
[2] = qHTS for Inhibitors of the Functional Ribonucleoprotein Complex (vRNP) of Lassa (LASV) Arenavirus: Viability assay - alamar blue signal for LASV Primary Screen (AID 1347083; calls by dose curve; tested in HEK293 reporter line; further: series mostly up to about 57 µM; nearly all actives have a fitted effect of over 80% in size)
[3] = qHTS for Inhibitors of the Functional Ribonucleoprotein Complex (vRNP) of Lymphocytic Choriomeningitis Arenaviruses (LCMV): Viability assay - alamar blue signal for LCMV Primary Screen (AID 1347085; calls by dose curve; tested in HEK293 reporter line; further: series mostly up to about 57 µM; nearly all actives have a fitted effect of over 80% in size)
[4] = molecular target: Nucleoprotein (Lymphocytic choriomeningitis virus (strain Armstrong)) (UniProt P09992); assay: qHTS for Inhibitors of the Functional Ribonucleoprotein Complex (vRNP) of Lymphocytic Choriomeningitis Arenaviruses (LCMV): LCMV Primary Screen - GLuc reporter signal (AID 1347086; calls by dose curve; further: series mostly up to about 57 µM; nearly all actives have a fitted effect of over 70% in size)
Chain of Nucleoprotein (Lymphocytic choriomeningitis virus (strain Armstrong)) (P09992 whole entry, looked up): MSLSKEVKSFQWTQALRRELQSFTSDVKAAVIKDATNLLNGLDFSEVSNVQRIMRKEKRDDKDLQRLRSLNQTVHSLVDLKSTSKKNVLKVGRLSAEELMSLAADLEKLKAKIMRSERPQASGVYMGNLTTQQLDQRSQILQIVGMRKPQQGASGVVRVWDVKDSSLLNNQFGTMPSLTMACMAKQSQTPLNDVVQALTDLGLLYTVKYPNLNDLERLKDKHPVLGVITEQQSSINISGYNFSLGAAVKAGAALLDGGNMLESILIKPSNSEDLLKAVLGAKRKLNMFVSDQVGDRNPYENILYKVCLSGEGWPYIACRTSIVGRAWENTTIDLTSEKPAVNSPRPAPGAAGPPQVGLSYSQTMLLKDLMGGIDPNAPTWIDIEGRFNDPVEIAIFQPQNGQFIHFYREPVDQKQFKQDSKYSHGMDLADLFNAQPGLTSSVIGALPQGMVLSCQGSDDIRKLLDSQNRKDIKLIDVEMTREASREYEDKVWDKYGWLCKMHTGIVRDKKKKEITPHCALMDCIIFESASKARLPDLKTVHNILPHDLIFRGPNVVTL

[5] = test system: Zika virus NS2B-NS3 protease (linked construct); assay: Primary screen NINDS Rhodamine qHTS for Zika virus inhibitors (AID 1347160); further: nearly all actives have a fitted effect of over 55% in size
Outline: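 Percent inhibition, normalized to uninhibited and enzyme-free controls, is fitted to a 4-parameter Hill equation. Fluorescence change comes from a 15-min cleavage of 1.5 microM bis-peptide Rhodamine110 substrate by 25 nM linked NS2B-NS3 at room temperature.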

[6] = OV-KATE Cancer Cell Toxicity qHTS against the NCATS CANVASS Library (AID 1347345)
Outline: (§1)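 Quantitative HTS format: an 11-concentration series was applied to 1000 cells/well following a 4-hour attachment. Cultures ran 72 hours before ATP luminescence detection by CellTiter-Glo.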

[7] = HPAF-II Cancer Cell Toxicity qHTS against the NCATS CANVASS Library (AID 1347346); further: series mostly up to about 38 µM; nearly all actives have a fitted effect of over 55% in size
Outline: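 Luminescence from CellTiter-Glo, added after 72 h compound exposure and a 15 min room-temperature incubation, served as the viability readout. HPAF-II cells (1000/well) received an 11-point concentration series.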

[8] = UWB1.289 Cancer Cell Toxicity qHTS against the NCATS CANVASS Library (AID 1347347); further: series mostly up to about 38 µM; nearly all actives have a fitted effect of over 60% in size
Outline: as §1

[9] = Panc-1005 Cancer Cell Toxicity qHTS against the NCATS CANVASS Library (AID 1347349); further: series mostly up to about 38 µM; nearly all actives have a fitted effect of over 60% in size
Outline: as §1

[10] = SW1088 Cancer Cell Toxicity qHTS against the NCATS CANVASS Library (AID 1347350); further: nearly all actives have a fitted effect of over 75% in size
Outline: as §1

[11] = U-118MG Cancer Cell Toxicity qHTS against the NCATS CANVASS Library (AID 1347351); further: series mostly up to about 38 µM
Outline: as §1

[12] = COV-362 Cancer Cell Toxicity qHTS against the NCATS CANVASS Library (AID 1347352); further: series mostly up to about 38 µM
Outline: (§2)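 Luminescent ATP read-out (CellTiter-Glo, 15min at room temperature) measures survival after cells face an 11-point compound series for 72 hours at 37 degrees C/5% CO2.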

[13] = A2780 Cisplatin Sensitive Ovarian Cancer Cell Toxicity qHTS against the NCATS CANVASS Library (AID 1347353); further: nearly all actives have a fitted effect of over 60% in size
Outline: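 Luminescent ATP content (ATPLite, 10 min at room temperature) served as the read-out after cells had been exposed to compounds for 72 hours at 37 °C. Dosing followed an 11-point concentration series.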

[14] = HEK-293 Cancer Cell Toxicity qHTS against the NCATS CANVASS Library (AID 1347355); further: series mostly up to about 46 µM; nearly all actives have a fitted effect of over 65% in size
Outline: as §2

[15] = HPAF-II 24hr Apoptosis Induction qHTS against the NCATS CANVASS Library (AID 1347356)
Outline: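 Luminescent caspase-3/7 signal (DEVD substrate, Caspase-Glo) served as read-out, taken 15 min after reagent addition to HPAF-II cells exposed 24 h to compounds.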

[16] = HEK293 18hr Apoptosis Induction qHTS against the NCATS CANVASS Library (AID 1347357)
Outline: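 Caspase-Glo 3/7 luminescence (15 min, room temperature) measured apoptosis after an 18-hour, 37 degrees C exposure of HEK293 cells (500 cells/well) to compounds in 11 points.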

[17] = HPAF-II 12hr Apoptosis Induction qHTS against the NCATS CANVASS Library (AID 1347358)
Outline: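 500 HPAF-II cells/well; cmpds 11-pt; 12 hr, 37 degrees C/5% CO2; Caspase-Glo 3/7 added, 15 min RT dark; luminescence read. Doxorubicin titration as control.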

[18] = HEK293 24hr Apoptosis Induction qHTS against the NCATS CANVASS Library (AID 1347359)
Outline: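 Caspase-3/7 activation measured as luminescence from the DEVD-based Caspase-Glo reagent, 15 min at room temperature, following 24-hour compound treatment of HEK293 cells.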

[19] = HPAF-II 18hr Apoptosis Induction qHTS against the NCATS CANVASS Library (AID 1347360)
Outline: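 Caspase-3/7 activation was measured with luminescent Caspase-Glo 3/7 reagent (15 min, RT) in HPAF-II cancer cells (500 cells/well). Before detection, cells had been treated for 18 h at 37 C with compounds (11 points).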

[20] = HEK293 12hr Apoptosis Induction qHTS against the NCATS CANVASS Library (AID 1347361)
Outline: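 HEK293 cells (500/well, DMEM + 10% FBS) were exposed to natural products across an 11-point series for 12 hours at 37 degrees C. Caspase-3/7 activity was then measured with DEVD luciferase luminescence after 15 min at room temperature.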

[21] = test system: NAD(P)H diaphorase (Clostridium kluyveri); assay: Diaphorse counterscreen qHTS: Assay Interference Panel against the NCATS CANVASS Library (AID 1347362)
Outline: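 Counterscreen for coupling-enzyme interference: resorufin fluorescence from resazurin/NADH turnover, read after 5 min at room temperature. Compounds were tested over an 11-point series after 15 min dark preincubation with diaphorase in PBS-Tween.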

[22] = molecular target: Luciferin 4-monooxygenase (Photinus pyralis) (UniProt P08659); assay: Firefly luciferase counterscreen qHTS: Assay Interference Panel against the NCATS CANVASS Library (AID 1347363); further: series mostly up to about 57 µM
Chain of Luciferin 4-monooxygenase (Photinus pyralis) (P08659 whole entry, looked up): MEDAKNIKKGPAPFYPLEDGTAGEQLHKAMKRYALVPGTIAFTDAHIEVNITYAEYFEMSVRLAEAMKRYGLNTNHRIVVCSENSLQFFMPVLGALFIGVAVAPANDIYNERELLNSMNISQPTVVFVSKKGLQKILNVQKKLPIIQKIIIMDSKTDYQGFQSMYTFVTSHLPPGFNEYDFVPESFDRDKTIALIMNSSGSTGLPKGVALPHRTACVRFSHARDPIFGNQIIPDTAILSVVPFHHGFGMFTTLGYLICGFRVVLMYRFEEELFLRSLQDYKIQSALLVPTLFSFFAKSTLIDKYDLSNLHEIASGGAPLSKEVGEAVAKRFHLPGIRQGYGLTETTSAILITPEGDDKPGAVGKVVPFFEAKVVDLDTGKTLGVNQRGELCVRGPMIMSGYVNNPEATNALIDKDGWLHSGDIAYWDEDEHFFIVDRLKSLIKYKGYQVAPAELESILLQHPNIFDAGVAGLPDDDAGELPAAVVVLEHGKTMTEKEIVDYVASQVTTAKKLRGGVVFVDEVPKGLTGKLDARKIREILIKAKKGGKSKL
Outline: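 Luminescence inhibition readout: compounds (11-point qHTS) sat 15 min at room temperature with substrate mix (0.013 mM luciferin and ATP), then firefly luciferase was added and signal read 5 min later.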

[23] = KB-8-5-11 Cancer Cell Toxicity qHTS against the NCATS CANVASS Library (AID 1347364); further: series mostly up to about 46 µM; nearly all actives have a fitted effect of over 75% in size
Outline: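 Plate 500 KB-8-5-11 cells per well in DMEM + 10% FBS, add compounds by pin transfer, incubate 72 hr at 37C. Add CellTiter-Glo, wait 10 minutes at room temperature, read luminescence.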

Measured: Potency

NCCc1ccccc1
inactive: all assays above
